An excerpt weighted towards active compounds, which were near 7.5% of everything screened.
VACV Venus inh – vaccinia inhibition (Venus reporter). Vaccinia virus Venus reporter expression, fluorescence. Potency, µM (series often up to 36.5 µM), usual class: inhibitors. hit rate 0.46% among 330,000; calls by dose curve; tested in A549 cells; further: nearly all actives have a fitted effect of over 30% in size
HCMV antiviral – inhibitors of human cytomegalovirus; HFF cells, HCMV-luciferase reporter, 72 h; hits give low values; activity change, negative = inhibition, % at 57.5 µM; hit rate 4.5% among 410,000; AID 1259415; in the data active means activity change below about -60%; inconclusive means no clear call, values can overlap the other calls; inactive means above about -39%
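Compounds were evaluated in HFFs infected with an HCMV luciferase reporter virus (MOI 1 PFU/cell). Luciferase in lysates collected 72 h post infection served as the replication measure.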
FMDV inh – foot and mouth disease virus antiviral activity; FMDV antiviral cell-based qHTS; Potency, µM (top dose mostly 57.9 µM), usual class: inhibitors; hit rate 1.2% among 410,000; AID 1159524; calls by dose curve; tested in HEK293T cells; further: read-out not given here; nearly all actives have a fitted effect of over 45% in size
Giardia FBPA inh – inhibitors of Giardia lamblia fructose-1,6-bisphosphate aldolase | Potency, µM (highest dose often 59.6 µM), hits mostly inhibitors | A8B2U2 | hit rate 0.71% among 290,000 | purified Giardia FBPA; further: nearly all actives have a fitted effect of over 55% in size
Target sequence (A8B2U2 whole entry, looked up): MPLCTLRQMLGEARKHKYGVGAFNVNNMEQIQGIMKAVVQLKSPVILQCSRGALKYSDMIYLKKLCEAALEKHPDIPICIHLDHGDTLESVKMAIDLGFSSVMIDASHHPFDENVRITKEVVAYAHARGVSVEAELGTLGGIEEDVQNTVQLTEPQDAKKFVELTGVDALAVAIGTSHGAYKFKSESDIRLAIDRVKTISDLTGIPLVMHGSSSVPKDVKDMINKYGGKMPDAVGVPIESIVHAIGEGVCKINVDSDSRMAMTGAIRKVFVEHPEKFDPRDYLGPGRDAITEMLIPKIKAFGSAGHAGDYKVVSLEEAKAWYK
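Giardia FBPA (40 nM reagent) was preincubated 10 min at RT with compound (up to 57.5 uM final), then substrate plus GAPDH/TPI/NAD/arsenate coupling system with diaphorase/resazurin was added; resorufin fluorescence (525/598 nm) was read after 20 min.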
HCV inhibitor – blocks hepatitis C virus; Huh7.5.1 HCVcc-Cre infection, luciferase reporter, 44 h; Potency, µM (doses to about 41.8 µM), most hits filed as inhibitors; hit rate 3.4% among 340,000
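A cell-based infection assay in which seeded cells (1,000 per well) receive test compound after 4 h, are inoculated with HCVcc-Cre at approximately 0.5 moi, and are incubated 44 h before luminescence detection.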
VACV mCherry inh – inhibitors of vaccinia virus infection (mCherry reporter signal); hit rate 0.63% among 310,000; Potency, µM (series often up to 36.5 µM), most hits filed as inhibitors; AID 720579; Vaccinia virus mCherry reporter infection, fluorescence; calls by dose curve; tested in A549 cells; further: nearly all actives have a fitted effect of over 35% in size
Numbers stand for hits; ! = a repeat was not active; [ ] = remark or other dose. Unless noted, the call rests on the fitted dose curve; in most records, active means well fitted curve in the direction sought with a large enough effect; inconclusive means small, poorly fitted or top-dose-only effect, or another doubt; inactive means no such curve, though single readings can be large; an effect the other way counts as inactive or inconclusive.

For CN(C)CCCN(C(=O)c1ccc(S(=O)(=O)N2CCc3ccccc32)cc1)c1nc2c(Cl)cccc2s1 the results were VACV Venus inh inconclusive, HCMV antiviral inactive, FMDV inh inactive, HCV inhibitor inactive and VACV mCherry inh inactive.
Cn1c2ccccc2c2cc(/C=N/NC(=O)c3ccc(N)cc3)ccc21 was read as VACV Venus inh inactive, HCMV antiviral inactive, FMDV inh inactive, HCV inhibitor 11.2µM and VACV mCherry inh inactive.
For Cc1ccc(-n2c(C)cc(/C=N/NC(=O)c3ccncc3)c2C)cc1 the results were HCMV antiviral inactive, FMDV inh inactive, Giardia FBPA inh inactive and HCV inhibitor inconclusive.
Screening CN(C(=O)COc1coc(CN2CCN(c3ccccc3)CC2)cc1=O)c1ccccc1 returned VACV Venus inh inactive, HCMV antiviral inactive, FMDV inh inactive, HCV inhibitor inactive and VACV mCherry inh inactive.
For O=C(CC1c2ccccc2C=C(c2ccsc2)N1c1ccc(-c2cccnc2)cc1)C1CC1 (stereo not given) the results were VACV Venus inh inactive, HCMV antiviral -79, FMDV inh inactive and VACV mCherry inh inactive.
COc1ccc(-n2c(=O)[nH]cc(C(=O)Nc3ccc4c(c3)OCCO4)c2=O)cc1 was read as HCMV antiviral inactive, FMDV inh inactive, Giardia FBPA inh inactive and HCV inhibitor inactive.
For Cc1cccc(N(C)S(=O)(=O)c2nnc(NC(=O)C3CCCCC3)s2)c1 the results were VACV Venus inh inactive, HCMV antiviral inactive, FMDV inh inactive and VACV mCherry inh inactive.
Screening CCCCn1c(O)c(C(CC)=Nc2ccc(OCC)cc2)c(=O)[nH]c1=O returned HCMV antiviral inactive, FMDV inh inconclusive, Giardia FBPA inh inactive and HCV inhibitor inconclusive.
`CCOC(=O)c1cccc(S(=O)(=O)N(CCO)Cc2cc3cc(OC)ccc3[nH]c2=O)c1` gave VACV Venus inh inactive, HCMV antiviral inactive, FMDV inh inactive, Giardia FBPA inh inactive, HCV inhibitor inactive and VACV mCherry inh inactive.
`Cc1ccc2nc(COc3cccc(NC(=O)COc4ccccc4F)c3)cc(=O)n2c1` gave VACV Venus inh inactive, HCMV antiviral inactive, FMDV inh inactive and VACV mCherry inh inactive.
O=C(/C=C1\NC2(CCCC2)Cc2ccccc21)C(=O)N/N=C/c1ccccc1O was read as VACV Venus inh inconclusive, HCMV antiviral -71.0, FMDV inh inactive, Giardia FBPA inh inactive, HCV inhibitor inconclusive and VACV mCherry inh 12.6µM.
For Cc1ccc2c(c1)C(=C(C#N)C#N)C(=O)N2CCN1CCOCC1 the results were HCMV antiviral inactive, FMDV inh inconclusive, Giardia FBPA inh 3.15µM and HCV inhibitor inactive.
Screening CCOC(=O)C1(CCOC)CCN(Cc2nc(C(C)C)cs2)CC1 returned VACV Venus inh inactive, HCMV antiviral inactive, FMDV inh inactive, Giardia FBPA inh inactive, HCV inhibitor inactive and VACV mCherry inh inactive.
CCOc1ccccc1NC(=O)c1ccc(S(=O)(=O)N2CCOCC2)cc1 was read as VACV Venus inh inactive, HCMV antiviral inactive, FMDV inh inactive, Giardia FBPA inh inactive and HCV inhibitor inconclusive.
For O=C(N/N=C1/C[C@@H](O)[C@@H](O)[C@@H]2[C@H]3C(=O)N(c4ccc(F)cc4F)C(=O)[C@@H]3CC[C@H]12)OCc1ccccc1 the results were Giardia FBPA inh inactive[12.9 µM].
For Cc1ccc(/C=C/C(=O)c2c(C)cc(C)[nH]c2=O)cc1 the results were HCMV antiviral -97.9, FMDV inh inconclusive, Giardia FBPA inh inactive and HCV inhibitor inconclusive.
CCNc1nc(NCc2ccccc2)nc(SCC(=O)Nc2ccccc2)n1 was read as VACV Venus inh inactive, HCMV antiviral inactive, FMDV inh inconclusive, Giardia FBPA inh inactive, HCV inhibitor 25µM and VACV mCherry inh inactive.
Screening COc1ccc(NC(=O)CSc2nc(-c3ccc(F)cc3)[nH]c2-c2ccc(C)cc2)cc1OC returned VACV Venus inh inactive, HCMV antiviral inactive, FMDV inh inconclusive and VACV mCherry inh inactive.
Screening COc1cc(CNC(C)c2ccccc2)cc(Br)c1OCc1ccc(F)cc1 (stereo not given) returned VACV Venus inh inconclusive, HCMV antiviral inconclusive, FMDV inh inactive, Giardia FBPA inh inconclusive, HCV inhibitor 22.4µM and VACV mCherry inh inconclusive.
For O=C(NCc1ccccc1)C(c1ccc(C(F)(F)F)cc1)n1c(=O)c(-c2ccco2)nc2ccccc21 (stereo not given) the results were VACV Venus inh inactive, HCMV antiviral inactive, FMDV inh inactive and VACV mCherry inh inactive.
`CCS(=O)(=O)c1ncc(Cl)c(C(=O)NCc2ccc(OC)cc2)n1` gave VACV Venus inh inactive[7.34 µM], HCMV antiviral -96.5, FMDV inh 25.1µM and VACV mCherry inh inactive[7.34 µM].
Screening Cc1ccc(NC(=O)c2cc(NC(=O)c3ccco3)ccc2N2CCCCC2)cc1 returned VACV Venus inh inactive, HCMV antiviral -63.7, FMDV inh inactive, Giardia FBPA inh inactive, HCV inhibitor inconclusive and VACV mCherry inh inactive.
`CCCCc1nnc(NC(=O)COc2ccc3c(C)cc(=O)oc3c2)s1` gave HCMV antiviral inactive and Giardia FBPA inh inactive.
For Cc1nc2ncnn2c(N2CCCC(C(=O)Nc3ccccc3Br)C2)c1C (stereo not given) the results were VACV Venus inh inactive, HCMV antiviral -64.4, FMDV inh inconclusive, Giardia FBPA inh inactive, HCV inhibitor inconclusive and VACV mCherry inh inactive.
C=C1CCN(c2ccc(C(=O)NCCC)cc2[N+](=O)[O-])CC1 was read as VACV Venus inh inactive, HCMV antiviral inactive, FMDV inh inactive, HCV inhibitor 10µM and VACV mCherry inh inactive.
Cc1nc2c(cnn2-c2ccccc2Cl)c(=O)n1-c1ccc(C(C)C)cc1 was read as VACV Venus inh inactive, HCMV antiviral -60!, FMDV inh inconclusive, Giardia FBPA inh inactive, HCV inhibitor inconclusive and VACV mCherry inh inactive.
For Cc1ccc(Cn2c(SCC(=O)N3CC(=O)Nc4ccccc43)nc3ccccc3c2=O)cc1 the results were VACV Venus inh inactive, HCMV antiviral -76.3, FMDV inh inactive, Giardia FBPA inh inactive, HCV inhibitor 10µM and VACV mCherry inh inconclusive.
`CC1=C(C(=O)Nc2ccc(C)cc2C)C(c2ccc([N+](=O)[O-])cc2)n2ncc(C(=O)Nc3ccc(F)cc3)c2N1` (stereo not given) gave VACV Venus inh inactive, HCMV antiviral inactive, FMDV inh inactive and VACV mCherry inh inactive.
`CCN1CC2=C(OC(N)=C(C#N)C2c2cccs2)/C(=C\c2cccs2)C1` (stereo not given) gave VACV Venus inh inactive, HCMV antiviral inactive, Giardia FBPA inh inactive, HCV inhibitor 14µM and VACV mCherry inh inactive.
`CCOC(=O)c1cc(C)n(CC2CCC(C(=O)Nc3cccc(C)c3)CC2)c1C` (stereo not given) gave VACV Venus inh inactive, HCMV antiviral inactive, FMDV inh inactive and VACV mCherry inh inactive.
O=C(CCN1C(=O)/C(=C/c2ccccc2)SC1=S)NNC(=O)c1ccncc1 was read as VACV Venus inh inactive, HCMV antiviral inconclusive, FMDV inh inactive, Giardia FBPA inh inactive, HCV inhibitor inactive and VACV mCherry inh inactive.
CCCCn1c(O)c(C(CC)=NCc2cc(OC)cc(OC)c2)c(=O)[nH]c1=O was read as HCMV antiviral inactive, FMDV inh inconclusive, Giardia FBPA inh inactive and HCV inhibitor 12.6µM.

Assay outcomes from PubChem BioAssay.
